Entries with a potency or affinity are not part of this list. Calls of active or inactive are those of the source.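 The calls were made as follows: active = fitted half-maximal dose no more than twice the top valid tested dose, for compounds that lower signal; inconclusive = fit invalid, or curve flat with activity between -70 and -30; inactive = potency past limit, curve flat within ±30, or signal increasing.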
Target: NAD-dependent protein deacylase sirtuin-5, mitochondrial (Homo sapiens) (UniProt Q9NXA8)
Sequence (Q9NXA8 whole entry, looked up): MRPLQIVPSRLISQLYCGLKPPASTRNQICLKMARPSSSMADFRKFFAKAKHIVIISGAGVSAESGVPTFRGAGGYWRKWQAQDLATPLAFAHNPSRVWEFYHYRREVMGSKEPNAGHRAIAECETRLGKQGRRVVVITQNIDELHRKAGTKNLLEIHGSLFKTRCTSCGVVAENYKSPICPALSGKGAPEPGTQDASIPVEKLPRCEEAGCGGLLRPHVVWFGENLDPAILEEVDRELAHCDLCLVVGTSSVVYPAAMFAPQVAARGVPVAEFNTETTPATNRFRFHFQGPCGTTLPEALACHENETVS
Test: blockers of sirtuin-5 peptide desuccinylation – biochemical, fluorescence imaging, cherry-pick, set 6, dose response (AID 720597);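 also: lower AMC signal can also come from blocking the trypsin step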
Conditions: Purified SirT5, succinyl-peptide-AMC/trypsin fluorescence; series mostly up to 15 µM

outcome, inactive:
Cc1ccc(S(=O)(=O)N[C@@H]2C=C[C@H](CC(=O)N3CCN(c4ccccc4)CC3)O[C@@H]2CO)cc1
CCCNC(=O)N1[C@H](CO)[C@H](c2ccccc2)C12CN(C(=O)CC1CC1)C2
COc1ccc(S(=O)(=O)N(C)C[C@@H]2OCCCC[C@H](C)Oc3ccc(NS(=O)(=O)c4cccs4)cc3C(=O)N([C@@H](C)CO)C[C@H]2C)cc1
C[C@@H]1CN([C@H](C)CO)C(=O)c2cc(N(C)C)ccc2O[C@H]1CN(C)S(=O)(=O)c1ccccc1
COc1ccc(S(=O)(=O)N(C)C[C@@H]2OCCCC[C@H](C)Oc3ccc(NS(=O)(=O)c4ccc(Cl)cc4)cc3C(=O)N([C@@H](C)CO)C[C@H]2C)cc1
Cc1noc(C)c1S(=O)(=O)N(C)C[C@@H]1Oc2ccc(NC(=O)Cn3cnnn3)cc2C(=O)N([C@@H](C)CO)C[C@@H]1C
COc1ccccc1S(=O)(=O)N(C)C[C@H]1Oc2cc(C#CCC3CCCC3)ccc2S(=O)(=O)N([C@@H](C)CO)C[C@@H]1C
C[C@H]1CN([C@@H](C)CO)S(=O)(=O)c2ccc(-c3cccc(F)c3)cc2O[C@H]1CN(C)S(=O)(=O)c1ccc(F)cc1
C[C@H]1CN([C@@H](C)CO)S(=O)(=O)c2ccc(/C=C/c3ccccc3)cc2O[C@H]1CN(C)C(=O)NC1CCCC1
C[C@H](CO)N1C[C@H](C)[C@@H](CN(C)Cc2ccc(C(F)(F)F)cc2)OCCCC[C@H](C)Oc2ccc(NS(=O)(=O)c3ccc(Cl)cc3)cc2C1=O
Cc1ccc(S(=O)(=O)N(C)C[C@@H]2OCCCC[C@H](C)Oc3ccc(NS(=O)(=O)c4ccc(F)cc4)cc3C(=O)N([C@H](C)CO)C[C@H]2C)cc1
C[C@@H]1CN([C@@H](C)CO)C(=O)Cc2cc(NC(=O)CCCCCC(=O)Nc3ccccc3N)ccc2O[C@@H]1CN(C)Cc1ccc(Oc2ccccc2)cc1
CNC[C@@H]1Oc2ccc(NC(=O)Nc3ccc(F)cc3)cc2CC(=O)N([C@@H](C)CO)C[C@H]1C
COCC(=O)Nc1ccc2c(c1)OC[C@H](C)N(CC1CC1)C[C@@H](C)[C@@H](OC)CN(C)C2=O
CN(C)c1ccc2c(c1)[C@@H]1C[C@@H](CC(=O)NCc3ccccc3)O[C@H](CO)[C@@H]1O2
O=C(C[C@H]1CC[C@H]2[C@@H](COC[C@@H](O)CN2Cc2cccc(Cl)c2)O1)N1CCCCC1
C[C@@H]1CN([C@@H](C)CO)C(=O)Cc2cc(NS(=O)(=O)c3ccc(F)cc3)ccc2O[C@@H]1CN(C)C(=O)NC1CCCCC1
C[C@@H]1CCCCO[C@H](CN(C)C(=O)Nc2ccc(C(F)(F)F)cc2)[C@H](C)CN([C@@H](C)CO)C(=O)c2cc(NS(=O)(=O)c3ccc(Cl)cc3)ccc2O1
COc1cccc(NC(=O)N2CC(=O)N3[C@H](CO)[C@@H](c4ccc(C#CCC5CCCC5)cc4)[C@H]3C2)c1
CC(=O)N(C)C[C@H]1Oc2ncc(C3=CCCC3)cc2C(=O)N([C@H](C)CO)C[C@H]1C
C[C@@H]1CN([C@H](C)CO)S(=O)(=O)c2ccc(C#CC3CC3)cc2O[C@H]1CN(C)Cc1ccccc1F
CCCc1c(C)nc2ccc(Br)cc2c1SCCC(=O)O
Cc1ccc(S(=O)(=O)N(C)C[C@H]2OCCCC[C@@H](C)Oc3ccc(NS(=O)(=O)c4ccc(Cl)cc4)cc3C(=O)N([C@@H](C)CO)C[C@@H]2C)cc1
O=C(NCC[C@H]1CC[C@H](NC(=O)C2CC2)[C@@H](CO)O1)c1cc(Cl)cc(Cl)c1
CCCC#Cc1ccc2c(c1)O[C@@H](CN(C)C(=O)c1ccccc1F)[C@@H](C)CN([C@@H](C)CO)S2(=O)=O
C[C@H](CO)N1C[C@H](C)[C@H](CN(C)Cc2ccncc2)Oc2ccc(NC(=O)CCN3CCOCC3)cc2C1=O
O=C(CCN1CCCCC1)N[C@H]1CC[C@H](CC(=O)N2CCC(Cc3ccccc3)CC2)O[C@@H]1CO
O=S(=O)(c1ccc(F)cc1)N1CCCCN2[C@@H](CO)[C@@H](c3ccc(C#CC4CCCC4)cc3)[C@@H]2C1
CC(C)C#Cc1ccc2c(c1)O[C@@H](CN(C)Cc1ccccn1)[C@H](C)CN([C@H](C)CO)S2(=O)=O

From PubChem BioAssay AID720597 (Broad Institute, 2013)
